Screening data from PubChem BioAssay.
FLuc counter: qHTS profiling assay for firefly luciferase inhibitor/activator using purifed enzyme and Km concentrations of substrates (counterscreen for miR-21 project) | Luciferin 4-monooxygenase (Photinus pyralis), P08659 | purified FLuc, Km substrates, luminescence inhibition | Potency, µM (titrated, usually from 57.5 µM), for inactives: at the top dose activity change, negative = inhibition, actives largely listed as inhibitors | 360,000 compounds, 6.9% hits | AID 588342, 2011;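 also: plate controls were vehicle for no effect and reference inhibitor for full effect; nearly all actives have a fitted effect of over 55% in size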
Target sequence (P08659 whole entry, looked up): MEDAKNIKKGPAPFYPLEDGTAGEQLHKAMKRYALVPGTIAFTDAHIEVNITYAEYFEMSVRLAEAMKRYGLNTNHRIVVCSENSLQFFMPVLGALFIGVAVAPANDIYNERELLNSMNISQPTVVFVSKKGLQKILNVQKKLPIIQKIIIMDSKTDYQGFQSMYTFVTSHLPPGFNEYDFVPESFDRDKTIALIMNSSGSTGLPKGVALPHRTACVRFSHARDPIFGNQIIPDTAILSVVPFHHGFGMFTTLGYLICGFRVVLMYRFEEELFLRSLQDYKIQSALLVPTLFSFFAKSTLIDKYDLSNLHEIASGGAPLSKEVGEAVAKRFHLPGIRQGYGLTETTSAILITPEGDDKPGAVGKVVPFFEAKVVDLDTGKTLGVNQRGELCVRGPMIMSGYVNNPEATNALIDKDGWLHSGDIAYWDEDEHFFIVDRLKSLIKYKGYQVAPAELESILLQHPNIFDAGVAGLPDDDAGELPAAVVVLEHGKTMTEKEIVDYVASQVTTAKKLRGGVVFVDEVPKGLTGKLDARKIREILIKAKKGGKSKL
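Purified P. pyralis luciferase, 10 nM final, with Km-level 10 uM D-luciferin and 10 uM ATP in 50 mM Tris acetate pH 7.5, 10 mM Mg acetate, 0.01% Tween-20, 0.05% BSA; 6-point qHTS titration about 60 µM downward; luminescence read.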
NPC1 promoter act: qHTS Assay for NPC1 Promoter Activators | 320,000 compounds, 2.4% hits | Huh7 NPC1 promoter luciferase reporter, 24 h | Potency, µM (titrated, usually from 9.22 µM), without a hit: at the top dose activation, most hits filed as activators; also: % of control where 0% means no effect; nearly all actives have a fitted effect of over 60% in size
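Luciferase expression driven by the NPC1 promoter was measured in stably transfected Huh7 cells after a 24 h compound incubation, using a luciferase reagent and a luminescence read.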
Rab9 promoter act: qHTS Assay for Rab9 Promoter Activators; Huh7 Rab9 promoter-luciferase reporter, luminescence, 24 h; Potency, µM (titrated, usually from 9.22 µM), inactives show at the highest dose activation, negative = inhibition, actives largely listed as activators; 320,000 compounds, 2.8% hits; AID 485297, 2010; also: % of control where 0% means no effect; nearly all actives have a fitted effect of over 60% in size
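Huh7 reporter line, Rab9 promoter upstream of luciferase. Compound exposure 24 h at 37 °C in reduced-serum medium with 10% FBS. Read-out: luminescence.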
SMN2 splice enh: qHTS Assay for Enhancers of SMN2 Splice Variant Expression; AID 1458, 2008; HEK293 SMN2-luciferase splicing reporter, luminescence, 30-36 h; Potency, µM (highest dose often 46.1 µM), inactives show at the highest dose activity change, positive = activation, most hits filed as activators; 210,000 compounds, 2.8% hits; also: % of control where 0% means no effect; nearly all actives have a fitted effect of over 55% in size
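qHTS luciferase splicing reporter: luminescence rises when SMN2 exon 7 is included in transfected HEK293 cells. Compound exposure lasted 30-36 h at 37C, with 4.5 mM final sodium butyrate as control, followed by a ONE-Glo read.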
KinaseGlo FLuc: Counterscreen for Luciferase (Kinase-Glo TM) Inhibition; Kinase-Glo luciferase, ATP luminescence, 8 min; Potency, µM (top dose mostly 38.3 µM), without a hit: at the highest dose activity change, negative = inhibition, usual class: inhibitors; Luciferin 4-monooxygenase (Photuris pensylvanica), Q27757; 200,000 compounds, 0.28% hits; AID 1379, 2008; also: % is scaled to controls: 0 for no effect and ±100 for the full control effect; nearly all actives have a fitted effect of over 60% in size
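Inhibition of Kinase-Glo luciferase light generation was assessed at 10 uM ATP in pH 7.2 imidazole buffer, with luminescence measured after eight minutes at ambient temperature.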
ELG1 genotox: qHTS screen for small molecules that induce genotoxicity in human embryonic kidney (HEK293T) cells expressing luciferase-tagged ELG1; HEK293T ELG1-luciferase reporter, luminescence, 16 h; Potency, µM (series often up to 46 µM), for the others: at the top dose activity change, positive = activation, hits mostly activators; 330,000 compounds, 1.3% hits; AID 504466, 2011; also: % of control where 0% means no effect; nearly all actives have a fitted effect of over 60% in size
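ELG1-luciferase HEK293T cells, 2,000/well; compound pinned in; 16 hr, 37 °C, 5% CO2; ONE-Glo, 30 min RT; luminescence on CCD imager.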
The depositor's hits bear a star; ? = inconclusive; · = no result given; ! = a repeat was not active; [ ] = remark or other dose. In the library only some 7.5% were active in any assay of this set; here they are far more common. Calls follow the shape of the dose curve; as a rule, active = well fitted curve in the direction sought with a large enough effect; inconclusive = small, poorly fitted or top-dose-only effect, or another doubt; inactive = no such curve, though single readings can be large; an effect the other way counts as inactive or inconclusive. Potency is read from the fitted curve at half-maximal effect.

SMILES | FLuc counter | NPC1 promoter act | Rab9 promoter act | SMN2 splice enh | KinaseGlo FLuc | ELG1 genotox
O=C(NCCOc1ccccc1F)c1ccc2c(=O)n3c(nc2c1)CCC3 | 6µM* | 2.8µM* | 2.2µM* | · | · | ?
CC(=O)NCCNc1ncnc2ccc(-c3ccc(C(=O)N(C)C)cc3)cc12 | · | · | · | 10% | 1% | ·
NC(=O)c1cc2c3ccccc3ccn2c1-c1ccccc1 | 21µM* | -2% | -15% | · | · | 12µM*
CSCC[C@H](NC(=O)Cc1c(C)c2c(cc(C)c3c(C)coc32)oc1=O)C(=O)O | 19µM* | -3% | -9% | · | · | 1%
OCC(O)CO | · | · | · | 1% | · | ·
O=C1OCCC1Sc1nnc(-c2ccc3c(c2)OCO3)o1 (stereo not drawn) | 9.5µM* | -4% | -2% | -28% | -3% | -1%
CC(=O)NC(CSC(CC(=O)c1ccco1)c1ccc(C)cc1)C(=O)O (stereo not drawn) | 4.3µM* | 12% | ? | -9% | -9% | ?
CCOC(=S)N/C(=N\S(=O)(=O)c1ccc(C)cc1)c1ccccc1 | -1% | 6% | -7% | 5% | 1% | 0%
O=C(CCl)c1ccc2c(c1)CCN2C(=O)C1CCCCC1 | -10% | -15% | -34% | -99% | -3% | ?
Cc1ccc2cc3cc(C(=O)N4CCN(c5ccccc5)CC4)sc3nc2c1 | -2% | · | · | 5% | · | ·
c1ccc(-c2nc3c4ccccc4ccn3c2CN2CCCCC2)cc1 | 5.4µM* | -1% | 13% | · | · | -3%
Nc1c(-c2cccs2)cnn1-c1nc(-c2ccc(Cl)cc2Cl)cs1 | ? | -2% | 0% | 3% | -6% | 5%
c1csc(-c2csc(-c3cccs3)n2)c1 | 12µM* | 20% | ? | 3% | -2% | 21µM*
CC(C)c1ccc(NC(=O)c2ccccc2NC(=O)C2CCCCC2C(=O)O)cc1 (stereo not drawn) | ? | 25% | ? | · | · | 14%
CC(=O)N1CCc2cc(N=NC3=C(O)CCCC3=O)ccc21 | 15µM* | ? | 3.5µM* | 171% | -13% | ?
O=c1c2c3c(sc2ncn1/N=C/c1ccncc1)CCCC3 | ? | 0% | 0% | 4% | -2% | -2%
COc1ccc(C(=O)Nc2ccc3oc(-c4ccc5ccccc5c4)nc3c2)cc1Br | ? | · | · | -7% | · | ·
Clc1ccccc1OCCCOc1cccc2cccnc12 | 7.6µM* | ? | ? | · | · | ?
Cn1cc(/C=C(\C#N)C(=O)Nc2ccccc2O)c2ccccc21 | ? | 27% | ? | · | · | -11%
Cc1ccc(C(=O)Nc2cccc(C(=O)NCc3ccco3)c2)cc1 | 12µM* | ? | 28% | ? | -2% | 12%
Cc1ccc2c(COC(=O)CNC(=O)c3ccccc3)cc(=O)oc2c1 | 19µM* | -3% | -8% | 16% | 0% | 12%
CCc1ccc(NC(=O)Cn2c(=O)n(Cc3ccccc3)c(=O)c3oc4ccccc4c32)cc1 | -4% | · | · | · | · | ·
O=C(CCC(=O)N1CCSc2ccccc21)NCCc1ccccc1 | 2% | -2% | -5% | · | · | -2%
COc1ccc(-c2cc(C(=O)Nc3cccnc3)no2)cc1OC | 19µM* | 2.2µM* | ? | 3% | · | ?
Cn1c(NC(=O)COc2ccccc2)cc(=O)n(C)c1=O | 0% | 2% | 6% | -1% | -6% | -3%
SMILES | FLuc counter | NPC1 promoter act | Rab9 promoter act | SMN2 splice enh | KinaseGlo FLuc | ELG1 genotox
CC(C)CC(=O)N1CCN(c2ccc(NC(=O)c3ccco3)cc2)CC1 | 0% | 0% | 3.2µM* | · | · | 2%
CS(=O)(=O)c1ccc(NS(=O)(=O)c2ccc(Cl)c(C(=O)NCc3ccco3)c2)cc1 | 2% | 0% | 2% | · | · | -3%
COc1cccc(NC(=O)c2ccc3[nH]c(C)cc(=O)c3c2)c1 | 6% | · | · | · | · | ·
CCc1ccc(-n2nc(CO)c(C(=O)NC(C)c3ccc(Cl)cc3)n2)cc1 (stereo not drawn) | -19% | · | · | 4% | · | ·
COCC(=O)Nc1cccc(C(F)(F)F)c1 | 0% | -2% | -1% | 3.5µM* | -1% | 0%
Cn1ncc2c(Nc3ccc4ccccc4c3)ncnc21 | 11µM* | ? | 3.2µM* | · | · | ?
Cc1cc(C)cc(OCC(=O)O/N=C(\N)c2ccccn2)c1 | ? | -4% | -8% | 5% | -2% | ?
O=C(O)c1csc(N/N=C/c2ccc(Br)cc2)n1 | 5.4µM* | 25% | 30% | -5% | 4% | 7%
COc1ccc(CNC(=O)C2CCN(S(=O)(=O)Cc3ccccc3)CC2)cc1 | -5% | · | · | · | · | ·
Cc1ccc(C(=O)Nc2ccc3c(c2)C(=O)NC3=O)cc1 | ? | -2% | 14% | · | · | 19%
CN(CC(=O)Nc1ccc(F)c(F)c1F)C(=O)c1ccc(=O)[nH]c1 | 4.3µM* | 0.89µM* | 1.1µM* | · | · | 4.6µM*
NCC1CCC(N)C(O[C@@H]2C(O)[C@H](O[C@H]3OC(CO)C(O)C(N)C3O)[C@@H](N)C[C@H]2N)O1 (stereo partly drawn) | · | · | · | -3% | -1% | ·
CCc1ccc(-c2csc(-c3c[nH]c4ccccc34)n2)cc1 | 21µM* | 2.5µM* | 1.1µM* | 13µM* | 6% | ?
CCN(CC)C(=O)c1c(NC(=O)c2ccccc2F)sc2c1CCC(C(C)(C)C)C2 (stereo not drawn) | 1% | · | · | -6% | · | ·
CCOc1ccc(OCc2ccc(C(=O)NN)o2)cc1 | ? | 0.4µM* | ? | · | · | ?
C/C(=N\NC(=O)c1ccncc1)c1ccc2ccccc2c1O | · | · | · | -38%[9.22 µM] | -6%[7.66 µM] | ·
Nc1nnc(SCc2ccc([N+](=O)[O-])cc2)s1 | -2% | 1% | -2% | -24% | 5% | -4%
CCOc1ccc(NC(=O)Cn2c(=O)n(CCCCC(=O)NCCc3ccc(Cl)cc3)c(=O)c3ccccc32)cc1 | 0% | · | · | 2% | · | ·
O=C(Nc1ccc(-c2cn3ccccc3n2)cc1)c1cccs1 | 1.9µM* | 1.8µM* | 3.5µM* | 11µM* | -24% | ?
CCOc1ccc2nc(NC(=O)Nc3ccccc3)sc2c1 | 0.85µM* | ? | 1.4µM* | 11µM* | 0% | ?
CCN(CC)CC#CCC(OC)(c1ccccc1)c1ccccc1 | 0% | 0% | 0% | -22% | 3% | -12%
CCCCn1nc(C(=O)NNC(=O)c2ccncc2)c2ccccc2c1=O | ? | -1% | 6% | · | · | -1%
Cc1cccc(C(=O)Nc2nnc(-c3ccco3)o2)c1 | -15% | 10% | 1% | 28% | 2% | 1%
CCn1c(COc2cccc(C)c2)nc2ccccc21 | ? | 0% | -3% | -9% | -7% | -1%
